Growth data for 31 compounds are collected here from PubChem BioAssay (NCI).

What all share (assay): NCI-60 one-dose screen, 48 h (100 = growth as untreated, 0 = no growth, -100 = all killed)
Common to all, as to settings: 10 µM

In assay [1] the test system is SR leukemia.
For assay [2], the system named is RPMI-8226 leukemia.
The test system of assay [3] is OVCAR-8 ovarian.
In assay [4] the test system is OVCAR-5 ovarian.
Assay [5] deals with OVCAR-4 ovarian.
In assay [6] the test system is SK-OV-3 ovarian.
In assay [7] the test system is IGROV1 ovarian.
Assay [8] relates to OVCAR-3 ovarian.
Assay [9] relates to NCI/ADR-RES ovarian.
Assay [10] concerns HS 578T breast.

Structures are written as SMILES. The panel holds about 83,000 compounds, 20% with a hit somewhere; the sample as a whole holds those more often.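 96-well plates, one dose, 48 hours. Percent growth reported; active if below 10.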 Values without a mark were called inactive. Active and inactive are the calls of the source.

For `CCC(C#N)(CC)c1ccccc1`, the growth was 108% in [1]; 104% in assay [2]; 107% in [3]; 104% in assay [4]; 113% in assay [5]; 102% in assay [6]. The growth in assay [7] is 112%; in [8] it was 109%; in [9], 102%.
`COCCCC/C(=N\OCCN)c1ccc(C(F)(F)F)cc1`: the growth was 85.8% in [1]; 100% in assay [2]; 102% in [3]; 92.5% in assay [4]; 110% in assay [5]; 105% in [6]. Also, the growth in [7] is 105%; in assay [8], 105%; in assay [9] it was 102%.
As for `Cc1nc2ccccc2c2nnc(SCC(=O)N(Cc3ccccc3)c3ccccc3)n12`, the growth is 67.6% in [1]; 78.8% in [2]; 100% in [3]; 95% in assay [4]; 91.7% in assay [5]; 93.8% in [6]. In addition, the growth in assay [7] is 71.6%; in assay [8], 93.4%; in assay [9] it was 96.1%.
Consider `O=C(O)CCCCNC(=O)c1ccccc1`, for which the growth in [1] was 95.7%; in assay [2] it was 103%; in [3] it was 108%; in assay [4], 116%; in assay [5], 108%; in [6] it was 97.9%. The growth in [7] and in assay [10] was 108% throughout.
With `CCC(=O)Oc1ccc(OC)cc1`, the growth was 92.6% in assay [1]; 128% in assay [2]; 108% in assay [3]; 102% in [4]; 114% in [5]; 101% in [6]. The values for the growth in assay [7], in assay [8] and in assay [9] were 93.1%, 103% and 106%, respectively.
In the case of `O=C(CS)Nc1ccc2ccccc2c1`, the growth in assay [1] was 94.9%; in [2], 44.9%; in assay [3], 114%; in assay [4], 102%; in [5], 116%; in [6], 108%. Besides, the growth in [7] was 107%; in assay [9] it was 112%.
Consider `CCC/C=C(\C)C(C)(C#N)C(=O)OCC` (stereo unspecified), for which the growth was 100% in [1]; 95.1% in assay [2]; 101% in [3]; 110% in assay [4]; 107% in assay [5]; 111% in assay [6]. Further, the growth is 107% in assay [7], 124% in [8] and 110% in assay [9].
Take `O=C(O)/C=C/c1ccc2c(c1)CCC2`: the growth in [1] was 80.2%; in assay [2], 99.2%; in assay [3] it was 99.8%; in [4] it was 97.8%; in [5] it was 104%; in assay [6] it was 99.6%. For the same compound, the growth is 118% in assay [7], 117% in assay [8] and 109% in [9].
For `CC1(C)Nc2cccc3c(N=Nc4ccc(N=Nc5ccccc5)c5ccccc45)ccc(c23)N1`, the growth in assay [1] was 107%; in [2], 97%; in assay [3], 109%; in assay [4], 94.9%; in assay [5], 91.1%; in [6], 95.6%. Also, the growth is 52.1% in assay [7], 104% in assay [10] and 98.1% in assay [9].
As for `Nc1ccc(N=Nc2ccc(O)cc2)c(N)n1`, the growth in [1] was 80%; in [2], 38.1%; in [3], 75%; in [4] it was 104%; in assay [5], 59.2%; in assay [6] it was 97.3%. Moreover, the growth in assay [7] was 89.4%; in assay [8], 73.4%; in assay [9] it was 64.5%.
`O/N=C/c1ccc(O)cc1O`: the growth in [1] is 110%; in assay [2] it was 94.8%; in assay [3], 94.1%; in assay [4], 94.7%; in assay [5], 109%; in assay [6], 103%. The growth is 117% in [7], 112% in assay [8] and 104% in assay [9].
Turning to `O=C(O)c1ccccc1NCc1ccco1`, the growth in assay [1] was 87.8%; in [2], 79.1%; in assay [3], 94.2%; in assay [4], 93.1%; in assay [5] it was 99.1%; in assay [6], 109%. Also, the growth in assay [8] was 111%; in [10], 107%; in assay [9] it was 94.5%.
On to `Nc1ccc(C(=O)c2ccc(N)c(Br)c2)cc1Br`, for which the growth in [1] was 26.1%; in [2] it was 30.5%; in assay [3], 26.4%; in [4], 40%; in assay [5], 49.1%; in assay [6] it was 8.33% (active). In addition, the growth in assay [7] is 32.8%; in assay [10] it was -14.8% (active); in [9], 0.17% (active).
For `O=C(O)c1cc([N+](=O)[O-])ccc1Cl`, the growth in assay [1] was 88.4%; in assay [2], 88.8%; in assay [3], 96.1%; in assay [4] it was 104%; in assay [5], 107%; in [6] it was 106%. The growth in assay [7] was 117%; in [8], 115%; in [9], 103%.
Consider `O=C(CN1CCNCC1)N1CCOCC1`, for which the growth is 82.6% in assay [1]; 99.3% in [2]; 91.9% in assay [3]; 109% in assay [4]; 110% in assay [5]; 110% in [6]. Also, the values for the growth in assay [7], in [8] and in assay [9] were 115%, 122% and 107%, respectively.
In the case of `NC(=O)N/N=C\c1ccco1`, the growth in [1] was 107%; in assay [2] it was 105%; in assay [3] it was 109%; in assay [4] it was 118%; in assay [5] it was 121%; in [6] it was 102%. The values for the growth in assay [7], in assay [8] and in assay [9] were 99.6%, 125% and 101%, respectively.
As for `CCn1c(=O)n(C)c2c(=O)n(C)c(=O)n(C)c21`, the growth in assay [1] was 101%; in [2] it was 106%; in assay [3], 101%; in assay [4] it was 108%; in assay [5], 111%; in assay [6], 106%. For the same compound, the growth was 122% in [7], 110% in assay [10] and 105% in assay [9].
For `O=c1cc2oc3cc(O)c(O)cc3c(-c3ccccc3O)c-2cc1O`, the growth is 82.7% in [1]; 12.1% in assay [2]; 75.1% in assay [3]; 94.8% in assay [4]; 70.1% in [5]; 57.4% in assay [6]. Besides, the growth in assay [7] was 63.9%; in assay [9], 78.4%.
Take `NC(=S)CN1CCOCC1`: the growth in [1] was 78.2%; in [2], 93.7%; in assay [3], 105%; in assay [4] it was 105%; in assay [5] it was 121%; in assay [6], 112%. Besides, the growth in assay [7] is 102%; in assay [8] it was 111%; in [9], 105%.
In the case of `C=CCc1cc(C(C)=O)cc(OC)c1O`, the growth in assay [1] is 113%; in [2], 122%; in [3], 101%; in [4], 101%; in assay [5], 107%; in [6], 113%. Moreover, the growth was 106% in [8], 102% in assay [10] and 107% in assay [9].
As for `O=[N+]([O-])c1ccccc1N=Nc1ccc(O)cc1O`, the growth in [1] is 93%; in [2], 109%; in [3], 104%; in assay [4], 126%; in [5] it was 99.5%; in assay [6] it was 101%. In addition, the results for the growth in assay [7], in [8] and in assay [9] were 92.9%, 122% and 118%, respectively.
In the case of `C#CC(C)(O)c1ccc(Cl)cc1` (stereo unspecified), the growth is 96.6% in assay [1]; 101% in [2]; 105% in assay [3]; 107% in assay [4]; 102% in [5]; 90.3% in [6]. The values for the growth in assay [7] and in [10] were 111% and 106%, respectively.
`CC1(C(N)=O)CCC(C(=O)O)C1(C)C` (stereo unspecified): the growth was 111% in assay [1]; 100% in assay [2]; 105% in assay [3]; 98.2% in assay [4]; 102% in assay [5]; 94.4% in assay [6]. Besides, the growth in assay [8] was 119%; in assay [10], 105%; in assay [9] it was 110%.
With `O=[N+]([O-])c1cccc2nsnc12`, the growth in [1] was 99.8%; in assay [2], 104%; in assay [3] it was 93.4%; in [4], 122%; in assay [5], 114%; in [6] it was 94.1%. Further, the growth in assay [8] was 107%; in assay [10] it was 101%.
For `NC(CSC(c1ccccc1)(c1ccccc1)c1ccccc1)C(=O)O` (stereo unspecified), the growth was 15.3% in assay [1]; 4.13% (active) in assay [2]; 22.6% in assay [3]; 41.8% in assay [4]; 74.6% in [5]; 17% in assay [6]. The growth in assay [7] was 63.3%; in assay [8] it was 15.9%; in assay [9] it was 93%.
As for `O=[N+]([O-])c1ccc(N=Nc2ccccc2)cc1`, the growth in [1] is 97.9%; in assay [2], 98%; in assay [3], 104%; in [4], 97.7%; in assay [5], 107%; in assay [6] it was 113%. The growth in [7] is 89.8%; in assay [8], 107%; in assay [9], 94.8%.
Regarding `Cc1nc2ccccc2c(C(=O)O)c1O`, the growth in [1] was 95.6%; in assay [2] it was 179%; in assay [3], 102%; in [4], 91.4%; in assay [5] it was 116%; in assay [6], 95.3%. Also, the growth is 113% in [8], 88.1% in assay [10] and 94.5% in assay [9].
Take `COc1cc(CN)ccc1O`: the growth is 89.5% in [1]; 81% in assay [2]; 102% in [3]; 95.5% in [4]; 108% in [5]; 93.8% in assay [6]. Further, the growth in assay [7] is 78.7%; in [8], 105%; in assay [9], 94.2%.
For `C=CCNC(=O)c1ccc(OC)cc1`, the growth is 110% in [1]; 92.4% in [2]; 107% in assay [3]; 103% in assay [4]; 134% in assay [5]; 116% in assay [6]. Besides, the results for the growth in assay [7], in [8] and in [9] were 96.2%, 121% and 101%, respectively.
Consider `Cc1cc(C)c(N)c(S(=O)(=O)O)c1`, for which the growth is 81.4% in assay [1]; 92.4% in [2]; 104% in [3]; 98.9% in assay [5]; 94.6% in [6]; 108% in [7]. Further, the growth in [8] is 113%.
Regarding `CCC(C)(O)c1ccc(C)cc1` (stereo unspecified), the growth in assay [1] was 105%; in assay [2], 96.7%; in [3] it was 104%; in [4], 101%; in assay [5], 106%; in assay [6], 97.8%. Further, the results for the growth in assay [8] and in assay [9] were 107% and 110%, respectively.
